Bioassay records (PubChem)
Wnt bcat act: activates Wnt/beta-catenin signaling in a reporter cell assay | activator, plate reader | activation, % at 9.35 µM | actives 1.2% (n = 300,000); in the data active = activation above about 30%, passing the limit was not always enough; inconclusive = no clear call, values can overlap the other calls;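 note: 0% = neutral control wells and 100% = positive control wells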
hgDAF-12 ag: agonists of H. glycines DAF-12 nuclear receptor; activation, % at 6.8 µM; AID 687014; HEK293 GAL4-hgDAF12 UAS-luciferase reporter, agonist luminescence; normalized to butyrate control; actives 1.8% (n = 370,000);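 active = activation above a cutoff set at the mean of all screened compounds plus 3 SD, cut at about 10% in these data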;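 note: 0% = DMSO wells and 100% = sodium butyrate wells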
hcDAF12 agonist: activators of H. contortus DAF-12 nuclear receptor | HEK293 hcDAF-12 lit1-tk-luc reporter, luminescence; 0% DMSO, 100% Δ7-dafachronic acid | activation, % at 6.8 µM | actives 1.4% (n = 370,000) | AID 652067;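 active = activation above the mean of all tested compounds plus 3 SD, cut at about 5.5% in these data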;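 note: 100% = response to 3 µM Δ7-dafachronic acid high control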
ssDAF12 agonist: activates DAF-12 receptor from parasite S. stercoralis; HEK293 ssDAF-12/GRIP1 lit1-tk-luc reporter, luminescence; % of 3 µM dafachronic acid response; activation, % at 6.8 µM; actives 1% (n = 370,000); AID 652126;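 active = activation above the mean over all tested compounds plus 3 SD, cut at about 0.9% in these data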;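 note: 0% = DMSO-only wells and 100% = 3 µM delta7-dafachronic acid wells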
DAX1 inh: blocks DAX1 repression of SF-1 activated StAR promoter; HEK293T StAR-luciferase reporter, SF-1/DAX-1 repression relief; inhibition, % at 6.8 µM; actives 1.1% (n = 370,000);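 active = inhibition above the mean over all tested compounds plus 3 SD, cut at about 3.6% in these data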;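 note: 0% = DAX-1 cells with DMSO and 100% = cells lacking DAX-1 with DMSO; higher inhibition means more luminescence from relief of DAX-1 repression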
esBAF inh: SWI/SNF esBAF complex inhibition; mouse ES cells, Bmi1-luciferase knock-in reporter, 24 h; 100% = twice the neutral-well signal; reporter increase, % at 12.5 µM; actives 2% (n = 350,000); in the data active = activation above about 40%; inconclusive = no clear call, values can overlap the other calls;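 note: 0% = median of the plate's neutral control wells and 100% = double that signal; a rise in the Bmi1 reporter signal indicates esBAF inhibition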
hgDAF12 conf: hgDAF-12 agonism, confirmation assay; AID 743050; shares compounds with hgDAF-12 ag; HEK293 GAL4-hgDAF12 luciferase reporter, agonist mode; percent of butyrate response; actives 80% (n = 3,300); activation, % at 6.8 µM;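 active = mean activation over triplicate wells above the hit cutoff derived from the earlier primary screen, cut at about 11% in these data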;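 note: 0% = DMSO low control and 100% = 2 mM sodium butyrate high control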
LXR ag 2: LXR-beta agonism as DAF-12 counter-screen; HEK293 Gal4-LXR luciferase reporter, 24 h; shares compounds with hgDAF-12 ag; 3,300 tested, under 10 active; activation, % at 6.8 µM;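 active = mean activation of the triplicate above a set limit carried over from the primary screen, none filed active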
Target sequence (P55055 whole entry, looked up, the tested form may be a part): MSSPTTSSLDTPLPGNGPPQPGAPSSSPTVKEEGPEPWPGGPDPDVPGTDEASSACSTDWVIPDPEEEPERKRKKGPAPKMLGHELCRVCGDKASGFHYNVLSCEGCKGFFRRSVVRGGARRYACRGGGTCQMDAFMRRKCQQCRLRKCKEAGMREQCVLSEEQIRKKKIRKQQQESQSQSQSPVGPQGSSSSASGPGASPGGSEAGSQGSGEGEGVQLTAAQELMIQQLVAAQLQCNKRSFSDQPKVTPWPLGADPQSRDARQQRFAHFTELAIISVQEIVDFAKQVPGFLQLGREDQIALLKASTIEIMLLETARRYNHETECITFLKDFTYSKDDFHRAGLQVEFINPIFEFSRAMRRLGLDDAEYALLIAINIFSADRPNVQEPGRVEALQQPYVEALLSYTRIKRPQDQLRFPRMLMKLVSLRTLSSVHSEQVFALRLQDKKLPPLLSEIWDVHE
Active calls of the source: *; ? = inconclusive; . = no result shown. This is a sample that favours compounds with a hit; in the whole collection about 4.2% have one here.

SMILES | Wnt bcat act | hgDAF-12 ag | hcDAF12 agonist | ssDAF12 agonist | DAX1 inh | esBAF inh | hgDAF12 conf | LXR ag 2
CC(=O)N(C)C[C@@H]1Oc2cc(-c3ccccc3F)ccc2S(=O)(=O)N([C@@H](C)CO)C[C@@H]1C | . | . | . | . | . | 5 | . | .
COc1ncccc1-c1nnn(-c2ccc(C)cc2)n1 | 39* | 17* | 3 | 0 | 2 | ? | 17* | 1
CCOC(=O)c1sc(NC(=O)c2cccs2)cc1C | . | 15* | 0 | -1 | 0 | 65* | 14* | 1
CN1CCCC1CCNc1ccc2c(=O)c3ccccc3oc2c1 (stereo unspecified) | 19 | 14* | 2 | 0 | 2 | 32 | 15* | 1
O=C(Nc1ccc2c(c1)OCCO2)NC1CCCCC1 | . | 13* | 5 | 1 | 2 | -2 | 16* | 1
Cc1ccc(-n2nnc(-c3nccs3)n2)cc1 | -5 | 0 | 4 | 0 | 0 | -73 | . | .
CCN(C(=O)COC(=O)CCCc1nc2ccccc2s1)c1c(N)n(Cc2ccccc2)c(=O)[nH]c1=O | 2 | -1 | 1 | -1 | -1 | -6 | . | .
COc1ccccc1NC(=S)NNC(=O)c1ccncc1 | 3 | 4 | -1 | -1 | 0 | 5 | . | .
Brc1ccc(-c2nnc(Cc3ccccc3)o2)cc1 | 25 | 7 | 1 | -2 | 1 | . | . | .
CCCN(C)C[C@@H]1Oc2cc(C#CC3CCCCC3)ccc2S(=O)(=O)N([C@@H](C)CO)C[C@H]1C | . | . | . | . | . | -1 | . | .
Oc1ccc(/C=N/NC(=S)Nc2cccnc2)cc1 | 9 | 15* | 5 | 0 | 3 | . | 11* | 1
Clc1ccc(-c2nnc(-c3ccccc3)o2)c(Cl)c1 | 39* | 16* | 5 | 0 | 4.0* | -37 | 16* | 1
Cc1oncc1C(=O)Nc1cccc2ccccc12 | 1 | 3 | -2 | -1 | 0 | -3 | . | .
COc1ccc(-c2cc3ccccc3oc2=O)cc1NC(=O)c1ccc(Br)o1 | . | 6 | 3 | 0 | 0 | -7 | . | .
c1ccc2c(c1)CN1C(=N2)COc2ccccc2C1c1nc2ccccc2[nH]1 (stereo unspecified) | 11 | 15* | 6.0* | 2.0* | 4.4* | . | 8 | 0
N/C(=N\NC(=O)c1cccs1)c1cc2cc(Cl)ccc2oc1=O | 16 | 19* | 5 | -2 | 3 | . | 2 | 0
O=C(Nc1ccc(CN2CCOCC2)cc1)c1cccc(F)c1 | . | 15* | 0 | 0 | 3 | 4 | 14* | 0
CCOC(=O)c1sc2nc(-c3cccnc3)ccc2c1N | 52* | 22* | 5 | 0 | 3 | . | 17* | 1
O=C(Nc1nccs1)Oc1ccccc1 | . | -1 | 0 | -2 | 1 | -5 | . | .
C[C@@H]1ON(C)[C@H]2C[C@H]3c4cc(-c5cc6ccccc6o5)ccc4CCN3C[C@@H]12 | ? | 13* | 2 | 0 | 3.7* | . | 8 | 0
O=C(O)c1ccc(/C=C/c2ccc3cccc(O)c3n2)cc1 | 17 | 15* | 3 | 0 | 3 | 104* | 11* | 0
O=C(NC(=S)Nc1cccc2[nH]ncc12)c1ccccc1 | 21 | 22* | 1 | -1 | 2 | 14 | 16* | 0
COc1cc(C)ccc1OCc1cc(C(=O)N(Cc2nccn2C)C(C)C)no1 | 27 | 18* | 5 | 0 | 3.7* | 94* | 13* | 1
Cc1cccc(NC(=S)NCc2ccc3c(c2)OCO3)c1 | . | 0 | 0 | -1 | -1 | . | . | .
O=C(Nc1c(C(=O)Nc2ccccc2)cnn1-c1ccccc1)c1ccco1 | -3 | -1 | 0 | -1 | 0 | 6 | . | .
SMILES | Wnt bcat act | hgDAF-12 ag | hcDAF12 agonist | ssDAF12 agonist | DAX1 inh | esBAF inh | hgDAF12 conf | LXR ag 2
CN1C(=O)/C(=C/C=C2\SCCN2C)N(C)C1=S | -1 | 14* | 2 | 0 | 2 | 66* | 15* | 1
CN1C(=O)C(O)(c2sc(N)nc2-c2ccccc2)c2ccccc21 (stereo unspecified) | -2 | 4 | 3 | 0 | 1 | -1 | . | .
C[C@@H]1CN([C@@H](C)CO)C(=O)c2cc(-c3cccnc3)cnc2O[C@H]1CN(C)C(=O)C1CCCCC1 | . | . | . | . | . | 0 | . | .
CCCOc1ccc(NC(=O)CC2C(=O)N(C)C(=S)N2Cc2cccs2)cc1 (stereo unspecified) | . | 1 | 0 | -1 | 0 | -8 | . | .
CCOc1ccc2cc(C3CC(c4ccco4)=NN3S(C)(=O)=O)c(Cl)nc2c1 (stereo unspecified) | 0 | -4 | -1 | -1 | -1 | . | . | .
O=C(C1CCOCC1)N1C[C@H]2[C@@H](c3ccccc31)[C@@H](CO)N2C(=O)c1ccccc1 | . | . | . | . | . | -5 | . | .
O=C(Nc1ccccc1)C1=C[C@H](c2ccccc2)C[C@H](OCc2ccc(CO)cc2)O1 | -1 | 1 | 1 | -1 | 1 | 6 | . | .
O=C(CSc1ccc(F)cc1)Nc1ccc(Br)cc1 | -2 | 16* | 1 | -1 | 0 | . | 12* | 0
O=C(Nc1ccccc1F)N1C[C@H]2[C@@H](c3ccccc31)[C@H](CO)N2C(=O)c1ccccc1F | . | . | . | . | . | 15 | . | .
CC(=O)Nc1ccc(NC(=S)NC(=O)/C=C/c2ccco2)cc1 | 3 | -2 | 1 | 0 | 0 | -2 | . | .
O=C(Cc1ccccc1[N+](=O)[O-])NCc1ccccc1Cl | 2 | 14* | 4 | 0 | 4 | 28 | 14* | 0
CC(=O)Nc1c(O)nc(SCC(=O)Nc2ccc(C(C)=O)cc2)[nH]c1=O | 1 | 14* | 3 | -1 | 0 | 76* | 12* | 0
CCOC(=O)C(C)On1c(-c2ccc(Cl)cc2)nc2ccc([N+](=O)[O-])cc21 (stereo unspecified) | . | 14* | 2 | 0 | 2 | . | 20* | 1
Cc1noc(C)c1S(=O)(=O)N(C)C[C@@H]1Oc2ccc(NS(=O)(=O)c3ccc(Cl)cc3)cc2C(=O)N([C@@H](C)CO)C[C@@H]1C | . | . | . | . | . | 1 | . | .
COc1ccc(-c2cc(C(=O)c3c(N)n(C)c(=O)n(C)c3=O)c3ccccc3n2)cc1 | 8 | 14* | 5 | 1.7* | 1 | . | 10* | 0
CCC(C)NC(=O)c1ccc2nc(Cc3ccc(OC)cc3)oc2c1 (stereo unspecified) | -1 | 0 | 0 | -1 | 0 | 12 | . | .
COc1ccc2oc(C(=O)Nc3nc4ccccc4[nH]3)c(C)c2c1 | 0 | 25* | 5 | 0 | 4.2* | -12 | 18* | 1
O=C(N=C1N=C2C=CC=CN2Cc2ccccc21)c1ccc(S(=O)(=O)N2CCOCC2)cc1 | -1 | 16* | 3 | 0 | 4.1* | . | 12* | 0
O=C(NCc1cc(F)cc(F)c1)[C@@H]1[C@@H](CO)[C@@H]2Cn3c(cccc3=O)[C@H]1N2C(=O)c1cnccn1 | . | . | . | . | . | -3 | . | .
